Screening data as filed in PubChem.
HP1b chromo inh: HTS for Inhibitors of HP1-beta Chromodomain Interactions with Methylated Histone Tails; Chromobox protein homolog 1 (Homo sapiens), P83916; AlphaScreen HP1-beta / biotin-H3K9me3 peptide binding; Potency, µM (series often up to 114 µM), inactives show at the highest dose activity change, negative = inhibition, most hits filed as inhibitors; actives 0.56% (n = 390,000); also: nearly all actives have a fitted effect of over 70% in size
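HP1-beta protein (50 nM final) preincubated 30 min at room temperature with biotinylated H3(1-18)K9me3 peptide (50 nM) in PBS pH 7.4, 0.01% Tween-20, then compound added for 30 min. AlphaScreen streptavidin donor/nickel chelate acceptor beads (10 ug/mL final), 30 min dark, luminescence read.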
Sfp PPTase inh: qHTS Assay for Inhibitors of Bacillus subtilis Sfp phosphopantetheinyl transferase (PPTase); Biochemical Sfp PPTase activity, qHTS; actives 3.5% (n = 310,000); Potency, µM, for inactives: largest response in the series, negative = inhibition, hits mostly inhibitors; AID 1490, 2009; 4'-phosphopantetheinyl transferase ffp (Bacillus subtilis), Q9F4F7;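 also: the enzyme is Sfp with the accession as filed and its product quenches rhodamine fluorescence; 0% = enzyme reaction without inhibitor and -100% = no enzyme wells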
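Sfp 15 nM + cpd, 15 min RT; start w/ rhodamine-CoA 5 uM, BHQ-2-YbbR 12.5 uM (final); 50 mM Hepes pH 7.6, 10 mM MgCl2, 0.01% NP-40, 0.01% BSA; read 525/598 nm at 0 and 30 min.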
PLK1 PBD inh: qHTS for Inhibitors of PLK1-PDB (polo-like kinase 1 - polo-box domain): Primary Screen | Potency, µM, without a hit: max response, negative = inhibition, usual class: inhibitors | actives 2.8% (n = 360,000) | Plk1 PBD binding of FITC phosphopeptide, fluorescence polarization | Serine/threonine-protein kinase PLK1 (Homo sapiens), P53350; also: series mostly up to about 57 µM; % is scaled to controls: 0 for no effect and ±100 for the full control effect; nearly all actives have a fitted effect of over 65% in size
BAZ2B block: qHTS Assay for Inhibitors of BAZ2B; Potency, µM (highest dose often 114 µM), for inactives: top-dose activity change, negative = inhibition, hits mostly inhibitors; AlphaScreen BAZ2B-H3K14Ac peptide displacement; actives 4.4% (n = 360,000); AID 504333, 2011; Bromodomain adjacent to zinc finger domain protein 2B (Homo sapiens), Q9UIF8; also: % is scaled to controls: 0 for no effect and ±100 for the full control effect; nearly all actives have a fitted effect of over 60% in size
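AlphaScreen displacement: compounds (up to 110uM) incubated 30 min at room temperature with a preformed 50 nM BAZ2B/50 nM biotinylated H3K14Ac peptide complex in PBS pH 7.4 with Tween-20. Donor and acceptor beads at 10 ug/mL final added, 20 min light-protected before reading.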
G9a block: qHTS Assay for Inhibitors of Histone Lysine Methyltransferase G9a. Histone-lysine N-methyltransferase EHMT2 (Homo sapiens), Q96KQ7. Potency, µM (top dose mostly 102 µM), without a hit: at the highest dose activity, negative = inhibition, most hits filed as inhibitors. G9a H3K9 monomethylation, AlphaScreen, 2 h. actives 8.8% (n = 350,000). AID 504332, 2011; also: % is scaled to controls: 0 for no effect and ±100 for the full control effect; nearly all actives have a fitted effect of over 75% in size
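G9a (20 nM) was preincubated 15 min with compound, then reacted 2 h at room temperature with 500 nM biotin-H3K9 peptide and 20 µM SAM. Monomethyl-H3K9 detected by AlphaScreen using anti-H3K9me1 antibody.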
JMJD2A Tudor: qHTS Assay for Inhibitors of JMJD2A-Tudor Domain. AlphaScreen JMJD2A-Tudor / H3K4me3 peptide binding. Potency, µM (doses to about 114 µM), without a hit: at the top dose activity change, negative = inhibition, usual class: inhibitors. actives 4.4% (n = 390,000). AID 504339, 2011; also: % is scaled to controls: 0 for no effect and ±100 for the full control effect; nearly all actives have a fitted effect of over 50% in size
Target sequence (O75164 whole entry, looked up, the tested form may be a part): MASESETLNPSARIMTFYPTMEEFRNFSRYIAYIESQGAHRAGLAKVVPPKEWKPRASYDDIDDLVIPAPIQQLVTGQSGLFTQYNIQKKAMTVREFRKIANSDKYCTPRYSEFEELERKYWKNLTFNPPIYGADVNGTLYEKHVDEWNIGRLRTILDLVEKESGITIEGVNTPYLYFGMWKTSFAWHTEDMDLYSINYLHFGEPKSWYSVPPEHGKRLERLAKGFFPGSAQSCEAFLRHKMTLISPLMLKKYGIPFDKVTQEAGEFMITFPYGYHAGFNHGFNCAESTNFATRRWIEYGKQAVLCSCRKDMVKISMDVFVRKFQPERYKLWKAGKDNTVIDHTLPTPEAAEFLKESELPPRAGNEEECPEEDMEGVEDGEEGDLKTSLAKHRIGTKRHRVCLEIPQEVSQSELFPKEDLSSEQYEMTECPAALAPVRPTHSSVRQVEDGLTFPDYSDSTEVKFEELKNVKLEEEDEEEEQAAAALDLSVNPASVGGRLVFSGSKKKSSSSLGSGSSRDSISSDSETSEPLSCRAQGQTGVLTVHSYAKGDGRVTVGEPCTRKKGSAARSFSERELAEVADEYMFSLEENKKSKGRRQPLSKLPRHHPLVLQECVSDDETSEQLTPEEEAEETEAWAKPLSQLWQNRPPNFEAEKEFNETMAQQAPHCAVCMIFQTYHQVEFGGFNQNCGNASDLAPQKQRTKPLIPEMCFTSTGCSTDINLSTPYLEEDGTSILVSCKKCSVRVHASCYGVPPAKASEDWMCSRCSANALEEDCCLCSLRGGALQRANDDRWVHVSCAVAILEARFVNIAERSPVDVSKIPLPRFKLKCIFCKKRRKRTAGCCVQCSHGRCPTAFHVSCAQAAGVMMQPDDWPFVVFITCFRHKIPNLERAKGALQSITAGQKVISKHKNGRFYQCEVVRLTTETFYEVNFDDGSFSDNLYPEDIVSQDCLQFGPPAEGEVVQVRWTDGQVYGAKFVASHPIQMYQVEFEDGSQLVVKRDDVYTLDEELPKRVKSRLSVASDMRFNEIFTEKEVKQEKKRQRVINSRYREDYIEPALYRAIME
The depositor's hits bear a star; [ ] = another dose, or the depositor's remark. Rows were chosen to be rich in hits. Some 12% of all compounds tested hit in one or more screens of this group. Calls follow the shape of the dose curve; as a rule, active = well fitted curve in the direction sought with a large enough effect; inconclusive = small, poorly fitted or top-dose-only effect, or another doubt; inactive = no such curve, though single readings can be large; an effect the other way counts as inactive or inconclusive. Potency is read from the fitted curve at half-maximal effect.

Screening O=S(=O)(c1ccc(Cl)cc1)c1nc(-c2cccs2)oc1N1CCCCC1 returned HP1b chromo inh inconclusive, BAZ2B block 14.1µM*, G9a block 14.1µM* and JMJD2A Tudor inconclusive.
`CC1(C)CC(=S)Nc2ccccc2S1` gave HP1b chromo inh inconclusive, Sfp PPTase inh 28.2µM*, PLK1 PBD inh 26.7µM*, BAZ2B block -7.3%, G9a block 7.94µM* and JMJD2A Tudor -32.3%.
Nc1ccc(S(=O)(=O)c2ccc(Cl)cc2)cc1 was read as HP1b chromo inh 18.7%, Sfp PPTase inh 7.2%, PLK1 PBD inh -7.1%, BAZ2B block 8.6%, G9a block 6.6%[59 µM] and JMJD2A Tudor -11.0%.
`CCN(C[C@H]1N[C@@](CC)(C(=O)OC)[C@H]2C(=O)N(Cc3ccccc3)C(=O)[C@@H]12)S(=O)(=O)c1ccc(F)cc1` gave HP1b chromo inh 25.7%, PLK1 PBD inh 0.7% and JMJD2A Tudor -10.3%.
For CC1CCCC(NC(=O)COC(=O)/C=C/c2ccc([N+](=O)[O-])cc2)C1C (stereo unspecified) the results were HP1b chromo inh 7.1%, PLK1 PBD inh -2.7% and JMJD2A Tudor -8.3%.
Screening O=C(CSc1nccn1C1CCCC1)Nc1cccc(F)c1 returned HP1b chromo inh 9.3%, BAZ2B block 79.4µM*, G9a block -16.2%[59 µM] and JMJD2A Tudor -29.0%.
Cc1ccc(C)c(N2CCN(S(=O)(=O)c3ccc(C(=O)N(C)C)s3)CC2)c1 was read as HP1b chromo inh 12.8%, BAZ2B block -18.0%, G9a block -6.4%[12.7 µM] and JMJD2A Tudor -15.6%.
For O=C(Oc1coc(CSc2ncccn2)cc1=O)c1cccc([N+](=O)[O-])c1 the results were HP1b chromo inh 41.5%, Sfp PPTase inh -0.9%, PLK1 PBD inh inconclusive, BAZ2B block -38.8%, G9a block 56.2µM* and JMJD2A Tudor -22.4%.
`O=C(Nc1ncn[nH]1)c1c(Cl)ccc(Cl)c1Cl` gave HP1b chromo inh 30.9%, Sfp PPTase inh 15.4%, PLK1 PBD inh -1.7%, BAZ2B block 30.6%, G9a block 24.5%[59 µM] and JMJD2A Tudor -2.2%.
CC1C/C(=N\NC(=O)c2ccc(NS(=O)(=O)c3ccc(Br)cc3)cc2)CC(C)(C)C1 (stereo unspecified) was read as HP1b chromo inh 22.2%, Sfp PPTase inh 6.6%, PLK1 PBD inh -12.1%, BAZ2B block 7.3%, G9a block 18.4%[59 µM] and JMJD2A Tudor -17.4%.
For COc1ccccc1CNC(=O)COc1cccc(-n2cnnn2)c1 the results were HP1b chromo inh 20.4%, PLK1 PBD inh 2.8%, BAZ2B block -2.9%, G9a block -1.9% and JMJD2A Tudor 0.0%.
Screening CC(=O)c1cccc(NC(=O)c2cc(=O)[nH]c3ccccc23)c1 returned HP1b chromo inh 53.0%, Sfp PPTase inh -7.3%, PLK1 PBD inh 18.9µM*, BAZ2B block -17.1%, G9a block 44.7µM* and JMJD2A Tudor -3.8%.
For COc1cc(/C=N/NC(=O)CCN2CCN(C(c3ccccc3)c3ccccc3)CC2)ccc1O the results were HP1b chromo inh -11.9%, Sfp PPTase inh inconclusive, PLK1 PBD inh -6.2%, BAZ2B block inconclusive, G9a block 79.4µM* and JMJD2A Tudor inconclusive.
Screening CN(C(=O)CC1C(=O)NCCN1Cc1ccc(F)c(F)c1)C1CCCCC1 (stereo unspecified) returned HP1b chromo inh 17.9%, Sfp PPTase inh 3.0%, PLK1 PBD inh -4.6%, BAZ2B block -15.0%, G9a block 44.7µM* and JMJD2A Tudor -8.1%.
Screening Cc1cc(C)c2nc(N3C(=O)C(O)=C(C(=O)c4ccco4)C3c3ccco3)sc2c1 (stereo unspecified) returned HP1b chromo inh -21.2%, Sfp PPTase inh -10.9%, PLK1 PBD inh 10.6µM*, BAZ2B block 44.7µM*, G9a block inconclusive and JMJD2A Tudor 50.1µM*.
